The text below walks through data of PubChem BioAssay (NCATS).

Records with an inconclusive call do not appear. Values without a mark were called inactive. Active and inactive are the calls of the source. Calls come from the whole dose curve; as a rule, active = well fitted inhibition curve with a large enough effect; inconclusive = small, poorly fitted or top-dose-only effect; inactive = no such curve, though single readings can be large or run the other way.
Potency is the fitted concentration of half-maximal effect.

This assay deals with RecQ-like DNA helicase BLM (Homo sapiens) (UniProt P54132). Briefly: qHTS Validation Assay for Inhibitors of Bloom's syndrome helicase (BLM) (AID 2364). As to conditions: BLM helicase DNA unwinding, fluorescence, in vitro; series mostly up to 57.1 µM; activity change, negative = inhibition: at the top concentration. From the text: Survival of cells and the faithful propagation of the genome depend on elaborate mechanisms of detecting and repairing DNA damage. Treatment of advanced cancer relies on radiation therapy or chemotherapy, which kill cancer cells by causing extensive DNA damage. It is often found, that cancer cells develop resistance to therapy through enhanced activity of DNA repair functions; this has led to an increased interest in developing drugs that interfere with DNA repair, which could sensitize cancer cells to conventional therapy.
Sequence of RecQ-like DNA helicase BLM (Homo sapiens) (P54132 whole entry, looked up): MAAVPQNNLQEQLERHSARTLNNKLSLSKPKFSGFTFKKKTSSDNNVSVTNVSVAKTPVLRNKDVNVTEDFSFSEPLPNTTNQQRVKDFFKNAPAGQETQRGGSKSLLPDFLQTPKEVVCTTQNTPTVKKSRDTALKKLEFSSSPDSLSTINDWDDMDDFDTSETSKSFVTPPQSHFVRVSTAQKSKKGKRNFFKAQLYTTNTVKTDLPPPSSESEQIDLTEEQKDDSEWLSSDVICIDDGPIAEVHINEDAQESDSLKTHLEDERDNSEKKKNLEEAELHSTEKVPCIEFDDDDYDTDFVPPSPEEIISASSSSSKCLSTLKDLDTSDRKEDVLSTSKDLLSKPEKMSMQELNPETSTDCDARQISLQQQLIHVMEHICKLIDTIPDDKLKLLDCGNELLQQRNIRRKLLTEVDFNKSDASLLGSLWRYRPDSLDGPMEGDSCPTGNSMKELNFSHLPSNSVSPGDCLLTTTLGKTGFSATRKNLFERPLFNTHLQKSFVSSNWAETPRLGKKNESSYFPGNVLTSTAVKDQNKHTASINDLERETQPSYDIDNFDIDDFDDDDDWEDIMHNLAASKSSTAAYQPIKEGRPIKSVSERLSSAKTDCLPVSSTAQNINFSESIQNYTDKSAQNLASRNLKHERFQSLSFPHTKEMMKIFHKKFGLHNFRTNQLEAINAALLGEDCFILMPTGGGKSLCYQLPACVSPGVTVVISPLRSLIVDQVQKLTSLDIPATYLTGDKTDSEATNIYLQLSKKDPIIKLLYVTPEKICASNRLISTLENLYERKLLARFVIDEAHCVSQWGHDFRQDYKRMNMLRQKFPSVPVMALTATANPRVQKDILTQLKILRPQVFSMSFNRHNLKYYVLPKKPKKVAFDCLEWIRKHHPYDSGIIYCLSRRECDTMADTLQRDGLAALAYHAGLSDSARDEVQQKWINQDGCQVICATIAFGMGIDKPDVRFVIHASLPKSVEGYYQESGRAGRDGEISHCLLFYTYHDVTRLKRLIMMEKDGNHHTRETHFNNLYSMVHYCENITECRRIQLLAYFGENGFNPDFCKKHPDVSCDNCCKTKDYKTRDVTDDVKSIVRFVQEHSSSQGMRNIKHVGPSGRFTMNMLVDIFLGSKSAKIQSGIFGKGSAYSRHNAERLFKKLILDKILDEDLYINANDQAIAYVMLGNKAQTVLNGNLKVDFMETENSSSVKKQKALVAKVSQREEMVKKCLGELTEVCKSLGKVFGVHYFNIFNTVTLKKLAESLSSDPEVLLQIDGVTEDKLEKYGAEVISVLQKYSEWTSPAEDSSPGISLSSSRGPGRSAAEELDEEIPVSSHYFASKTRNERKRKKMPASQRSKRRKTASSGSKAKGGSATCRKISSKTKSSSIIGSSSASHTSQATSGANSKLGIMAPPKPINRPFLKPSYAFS
This validation qHTS assay pertains to human BLM, which is important in resolving abnormal DNA structures formed during replication or homologous recombination. Shutting down the expression of BLM leads to chromosomal instability and higher radiation sensitivity in cultured cells.
The validation assay was a fluorescence quenching based kinetic qHTS for BLM Helicase DNA unwinding. The activity was measured as ATP-dependent separation of a 20-bp DNA duplex extended by 30-nt single-stranded tails (forked duplex). The forked DNA substrate was tagged with rhodamine fluorophore (carboxytetramethyl rhodamine, TAMRA) and BHQ-2 (Black Hole Quencher 2) dark quencher. Strand separation results in an increase in the fluorescence of TAMRA (excitation 525 nm, emission 598 nm). This substrate construct operates in a red-shifted region where very few compound library members have been noted to fluoresce (PubChem AIDs 593 and 594). An additional feature of the assay is the inclusion of 2.5 ug/ml poly (dIdC), to reduce interference by compounds such as DNA intercalators, a major source of false inhibitors.
Ian Hickson, University of Oxford
Opher Gileadi, Structural Genomics Consortium, University of Oxford
Screening Center PI: Austin, C.P.
Screening Center: NIH Chemical Genomics Center [NCGC]
Three uL of reaction buffer (25 mM Tris-HCl (pH 8.0), 5 mM NaCl, 2 mM MgCl2, 1mM DTT, 0.01% Tween- 20, and 2.5 ug/ml poly(dI-dC), including enzyme (50 nM BLM), were dispensed into a 1536-well Greiner black assay plate via solenoid-valve based nanoliter dispensers. Compounds (23 nl each in columns 5-48) and control (23 nl each in column 2 as dose-response) were transferred via a Kalypsys pintool equipped with a 1536-pin array. The plates were incubated for 15 min at room temperature, and then 1 ul of substrates (200 nM DNA and 2 mM ATP, final concentrations) was added to start the reaction. The plate was transferred into a ViewLux high-throughput CCD imager where the reaction progress was measured in a discontinuous kinetic mode (two reads spaced 2 hours apart, with intermediate room temperature incubation of the covered assay plate) by using standard red-fluorescence optics (excitation filter 525 nm, emission filter 598 nm). Enzyme-free and vehicle (DMSO) controls were included for signal normalization.
Background: Quantitative high-throughput screening tests each substance at several concentrations.
`CCCN1CCO[C@@H]2c3cc(O)ccc3OC[C@H]21`: the “activity change, negative = inhibition” value is -5.02%.
Take `CC1=NN=C(c2ccc(N)cc2)c2cc3c(cc2C1)OCO3`: the “activity change, negative = inhibition” value was -3.62%.
In the case of `C[C@]12CCC3C(CC[C@H]4C[C@H](O)CC[C@]34C)C1CC[C@@H]2C(=O)CO` (some centres not stated), the “activity change, negative = inhibition” value was -7.03%.
For `CS(=N)(=O)CC[C@H](N)C(=O)O` (some centres not stated), the “activity change, negative = inhibition” value is -10.3%.
Consider `CN[C@@H]1C[C@@H](c2ccc(Cl)c(Cl)c2)c2ccccc21`, for which the “activity change, negative = inhibition” value is -4.74%.
Take `NC(CCP(=O)(O)O)C(=O)O` (configuration not stated): the “activity change, negative = inhibition” value is -6.55%.
With `CN1C2CCC1CC(OC(=O)c1cc(Cl)cc(Cl)c1)C2` (configuration not stated), the “activity change, negative = inhibition” value was -0.823%.
Consider `Cc1nc(-c2ccc(-c3ccc(C(=O)N4CCc5cc6c(cc54)C4(CCN(C)CC4)CO6)cc3)c(C)c2)no1`, for which the “activity change, negative = inhibition” value is 20.1%.
Still for that read-out and setting: the result for `CCCN(CCC)C1CCc2ccc(O)cc2C1` (configuration not stated) reads -8.55%.
Regarding `CC(C)NC(C)Cc1ccc(I)cc1` (configuration not stated), the “activity change, negative = inhibition” value was -4.18%.
With `Cn1cnc(CCN)c1`, the “activity change, negative = inhibition” value was -11.7%.
As to `Clc1cnc(Oc2ccc(Oc3ncc(Cl)cc3Cl)cc2)c(Cl)c1`, the “activity change, negative = inhibition” value was -9.13%.
Regarding `C[N+]1(C)C2CCC1CC(OC(=O)C(CO)c1ccccc1)C2` (configuration not stated), the “activity change, negative = inhibition” value was -7.19%.
In the case of `Oc1ccc2c3c1O[C@H]1c4[nH]c5c(c4C[C@@]4(O)[C@@H](C2)N(CC2CC2)CC[C@]314)C[C@@]1(O)[C@H]2Cc3ccc(O)c4c3[C@@]1(CCN2CC1CC1)[C@H]5O4`, the “activity change, negative = inhibition” value was 2.24%.
Take `Clc1ccc(C(c2ccc(Cl)cc2)n2cc[n+](CC(OCc3ccc(Cl)cc3Cl)c3ccc(Cl)cc3Cl)c2)cc1` (configuration not stated): the Potency is 28.2 µM (active).
For `NCCc1c[nH]c2ccc(O)cc12`, the “activity change, negative = inhibition” value was -5.34%.
In the case of `CC(C)Oc1cccnc1N(C)C1CCN(Cc2ccccc2)CC1`, the “activity change, negative = inhibition” value was -8.63%.
Regarding `NCc1cc(=O)[nH]o1`, the “activity change, negative = inhibition” value is -7.56%.
Consider `C[N+](C)(C)CC(=O)O`, for which the “activity change, negative = inhibition” value is -8.16%.
Turning to `NCCc1c[nH]c2ccccc12`, the “activity change, negative = inhibition” value was 0.0458%.
On the same count and under the same terms, the result for `CC[C@@H]1C(=O)OC[C@@H]1Cc1cncn1C` reads -11.1%; that for `C#CCOC(=O)C1=CCCN(C)C1`, -8.19%.
For `Cc1nccc2c1[nH]c1ccccc12`, the “activity change, negative = inhibition” value was 29.9%.
With `C[C@@H]1O[C@H](C[N+](C)(C)C)C[C@H]1O`, the “activity change, negative = inhibition” value is -6.88%.
Regarding `C=CCN1CC[C@]23CCCCC2[C@H]1Cc1ccc(O)cc13` (some centres not stated), the “activity change, negative = inhibition” value is -6.86%.
For the molecule `c1ccc2sc(C3(N4CCCCC4)CCCCC3)cc2c1`, the “activity change, negative = inhibition” value is -6.4%.
With `C[C@]12N[C@H](Cc3ccccc31)c1ccccc12`, the “activity change, negative = inhibition” value was -2.54%.
